Most compounds without a hit are left out; they make up all but 3.1% or so of the library.
14-3-3 Bad PPI – disrupts binding of bovine 14-3-3 zeta to phospho-Bad peptide; 0.71% of 220,000 active; inhibition, % at 21.7 µM; P63103; TR-FRET 14-3-3zeta/Dy647-pBad peptide displacement, 1 h;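 active = inhibition above about 70%, limit read from the data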;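 also: 0% = full 14-3-3 plus peptide FRET controls and 100% = background without 14-3-3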
Target sequence (P63103 whole entry, looked up): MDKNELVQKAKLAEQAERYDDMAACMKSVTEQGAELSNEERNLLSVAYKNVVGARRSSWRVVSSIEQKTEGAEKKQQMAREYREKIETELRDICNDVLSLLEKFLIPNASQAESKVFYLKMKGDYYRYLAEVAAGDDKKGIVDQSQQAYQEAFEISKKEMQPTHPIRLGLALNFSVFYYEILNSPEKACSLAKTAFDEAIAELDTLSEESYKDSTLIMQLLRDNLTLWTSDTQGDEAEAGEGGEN
NCF1 inh – inhibitors of human p47phox binding; P14598; p47phox/p22phox peptide binding, fluorescence polarization, 2 h; inhibition, % at 24.7 µM; 0.53% of 220,000 active; AID 1274;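 active = inhibition above about 30%, limit read from the data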;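 also: 0% = p47phox with labelled peptide and 100% = labelled peptide alone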
Target sequence (P14598 whole entry, looked up): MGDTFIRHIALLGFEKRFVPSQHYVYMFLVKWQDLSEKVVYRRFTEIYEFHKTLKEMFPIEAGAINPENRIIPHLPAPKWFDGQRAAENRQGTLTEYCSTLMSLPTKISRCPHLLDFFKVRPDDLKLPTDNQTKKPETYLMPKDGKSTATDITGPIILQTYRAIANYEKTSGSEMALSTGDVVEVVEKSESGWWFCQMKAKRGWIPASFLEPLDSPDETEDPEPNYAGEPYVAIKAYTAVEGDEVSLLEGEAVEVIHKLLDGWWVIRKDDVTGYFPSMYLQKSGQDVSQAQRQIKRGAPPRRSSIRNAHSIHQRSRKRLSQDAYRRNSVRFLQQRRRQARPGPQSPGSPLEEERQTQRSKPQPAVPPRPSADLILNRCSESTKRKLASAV
Mcl1-Noxa inh – Mcl-1/Noxa interaction inhibition; AID 1022; Q07820; inhibition, % at 21.7 µM; TR-FRET Mcl-1/Noxa peptide binding, 2 h; 1.5% of 220,000 active;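 active = compounds that cut the protein-peptide binding signal by more than 50% relative to plate controls in a single-dose test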;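 also: His-tagged Mcl-1 with rhodamine Noxa BH3 peptide and terbium anti-His antibody; 0% = Mcl-1 plus Noxa peptide wells and 100% = peptide-only wells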
Bim-Mcl-1 – human Bim-Mcl-1 interaction inhibition; Q07820; Bead-based flow cytometry, Bim peptide-Mcl-1 binding; inhibition, % at 10 µM; 0.1% of 190,000 active; AID 1009; in the data active = inhibition above about 40%;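 also: 0% = no compound tracer wells and 100% = peptide blocker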
Mcl1 Bid PPI – Mcl-1/Bid interaction inhibition. Q07820. TR-FRET Mcl-1/Bid-Dy647 peptide binding, 1536-well. inhibition, % at 21.7 µM. 0.97% of 220,000 active. AID 1021;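 active = compounds that cut the binding signal by more than half at the single screening dose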;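 also: His-tagged Mcl-1 with europium anti-His antibody binding Bid BH3 peptide; 0% = Mcl-1 plus peptide wells and 100% = peptide-only wells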
An asterisk follows results filed as active; / = not tested or not shown; [ ] = dose if it differs, or a comment.

SMILES | 14-3-3 Bad PPI | NCF1 inh | Mcl1-Noxa inh | Bim-Mcl-1 | Mcl1 Bid PPI
CC(C)C(c1nnnn1Cc1ccc(F)cc1)N1CCN(C2CCCC2)CC1 (stereo not drawn) | -8 | 15 | -3 | 0 | -33
Clc1ccc(OCCOCCN2CCCCC2)c(Br)c1 | 70 | 9 | 34 | 0 | 62*
C/C(=N/NC(=O)CNC(=O)c1cccs1)c1ccco1 | 2 | -10 | 1 | / | -36
Cc1nc2sc(-c3ccccc3)cc2c(=O)n1/N=C/N(C)C | -1 | -49 | 10 | -7 | -17
O=C(COC(=O)c1ccc(Br)o1)Nc1ccc(S(=O)(=O)N2CCCC2)cc1 | 0 | -21 | 44 | -4 | 60*
CCOC(=O)CCC(=O)Nc1ccc(S(=O)(=O)N2CCCC2)cc1 | -8 | -8 | -17 | -4 | -8
CN1CCN(c2ccc(Cl)cc2NC(=O)c2ccc(S(=O)(=O)N3CCCCCC3)cc2)CC1 | 25 | -5 | 74* | 0 | -45
N/C(=N\OC(=O)COc1ccc2ccccc2c1)c1ccncc1 | -3 | 0 | 1 | 3 | -13
Cc1ccc(C(=O)N2CCCC2)cc1S(=O)(=O)Nc1cccc(C)c1C | -11 | -12 | -8 | 1 | -21
COc1ccc(Cl)cc1C(=O)Nc1ccccc1N1CCN(C)CC1 | 1 | -5 | 56* | 0 | -8
O=C1C(Cl)=C(N2CCC(C(=O)O)CC2)C(=O)c2ccccc21 | 2 | 14 | 52* | / | -14
Cc1ccc(/C(O)=C/C(=O)C(=O)NNC(=O)C(O)(c2ccccc2)c2ccccc2)cc1 | 12 | -19 | -53 | -1 | -6
COc1cccc2c1OCC/C2=N\NC(=O)C(C)Oc1ccc([N+](=O)[O-])cc1 (stereo not drawn) | 1 | 1 | -3 | -1 | -20
CCOc1ccccc1NC(=O)c1cc(-c2ccncc2)nc2c(Cl)cccc12 | 73* | 40* | 16 | 5 | 51*
CC1CCN(Cc2c(O)ccc3c(=O)c(-c4nc5ccccc5s4)c(N)oc23)CC1 | 0 | -34 | 53* | 3 | 5
COc1ccc(N2CCN(C(c3cccc(OC)c3OC)c3nnnn3C3CCCC3)CC2)cc1 (stereo not drawn) | 77* | -3 | 26 | 0 | -27
CN(C)S(=O)(=O)c1cccc(NC(=O)COC(=O)c2cc3ccccc3oc2=O)c1 | 26 | -4 | 24 | / | 80*
CSc1nc2nc(-c3ccccc3)cc(=O)n2[nH]1 | 79* | 3 | -9 | 5 | -4
O=[N+]([O-])c1ccc(N/N=C/c2c[nH]c3ccccc23)cc1 | -13 | -88 | / | 0 | -53
Cc1ccc(N/C=C2\CCCCC2=O)nc1 | -29 | -4 | 8 | 1 | -40
CCc1ccccc1NC(=S)NCC1CCN(c2ccc(OC)cc2)C1 (stereo not drawn) | -4 | -6 | 23 | / | -140
Cc1ccc(NC(=S)Nc2ccc3nc(-c4ccccn4)c(-c4ccccn4)nc3c2)cc1C | -4 | 112* | 30 | -8 | -45
Cc1cccc(NC(=O)CSc2nnnn2-c2ccc3c(c2)OCCO3)n1 | -6 | -4 | 3 | -2 | -44
C/C(=N\NC(=O)c1ccccc1O)C1C(=O)c2ccccc2C1=O | 10 | -30 | 66* | -1 | -92
C/C=C\C=C/C(=O)Nc1cccc(C2=NOC3(C2)C[C@H](C(N)=O)N(C(=O)c2ccc(OC)cc2)C3)c1 (stereo partly drawn) | -4 | 1 | 63* | / | 27
SMILES | 14-3-3 Bad PPI | NCF1 inh | Mcl1-Noxa inh | Bim-Mcl-1 | Mcl1 Bid PPI
COc1cc(CN2CCSCC2)cc(OC)c1OC | 44 | 7 | 22 | -6 | 21
O=c1[nH]nc(SCc2cc(Cl)ccc2Cl)c(=O)[nH]1 | -2 | -4 | 13 | / | -16
Cc1nnc(N)s1 | 4 | -5 | -4 | / | -6
COc1ccc(-c2nn3cnnc3s2)cc1OC | -10 | 8 | -6 | 1 | 53*
CCc1ccc(OCc2nnc(SCCN3CCOCC3)n2CC)cc1 | 66 | -11 | 34 | -1 | 58*
O=C(N=Nc1c(O)[nH]c2ccc([N+](=O)[O-])cc12)c1ccccc1Cl | 33 | -3 | 37 | / | -7
O=C(NNS(=O)(=O)c1ccc2ccccc2c1)c1cccnc1 | 15 | -11 | 11 | 1 | -84
COc1ccccc1N(C)S(=O)(=O)c1ccc(C(=O)NC(C)(C)C)cc1 | 33 | 179* | 13 | 4 | -3
Cc1cccc(NC(=O)CN2C(=O)S/C(=C\c3ccc(-c4cccc(C(=O)O)c4C)o3)C2=O)c1 | -9 | -26 | 14 | 0 | -18
Cc1ccc(C)c(C(=O)CCC(=O)NCc2ccc(Cl)cc2)c1 | -12 | -17 | -4 | -1 | -9
Cc1ccc(O)c(C(=O)c2cnn(C(=O)COc3ccc(Cl)cc3)c2)c1 | 52 | 21 | -75 | -5 | 49
O=c1ccc2cc3c([nH]c4ccc(Br)cc43)oc-2c1O | 6 | -36 | 94* | 24 | 13
Cc1cc(C)c(C2=NOC3C4CCC(C4)C23)c(C)c1 (stereo not drawn) | 4 | -3 | 1 | -6 | -2
COc1cc(C(=O)OCC(=O)Nc2cc(-c3cc(C)c(C)cc3C)nn2-c2ccccc2)cc(OC)c1OC | 0 | -6 | 14 | -4 | 3
CC(C)(C)C(=O)NC(=S)Nc1ccc(F)cc1 | -3 | -9 | 2 | -3 | -34
CCc1ccc(-n2cccc2/C=C2/C(=N)N3C(=NC2=O)SN=C3S(C)(=O)=O)cc1 | 13 | -93 | 94* | 2 | -4
C/C(=N/NC(=O)CNC(=O)c1cccnc1)c1ccc([N+](=O)[O-])cc1 | 2 | -4 | 73* | 2 | 3
CCCCOc1ccc(CC2CCC(=O)NC2=O)cc1 (stereo not drawn) | -15 | -5 | 14 | 2 | 1
COc1ccc(NC(=O)C2=C(C)NC(=O)NC2c2cccc(OC)c2OC)c(OC)c1 (stereo not drawn) | -10 | -3 | -12 | 43* | 0
O=S(=O)(/N=C(/c1ccc(F)cc1)N1CCCCC1)c1ccc(Cl)cc1 | 5 | -22 | -18 | -7 | -26
CC1COc2c(N3CCN(C)CC3)c(F)cc3c(=O)c(C(=O)O)cn1c23 (stereo not drawn) | 2 | -12 | -11 | / | -2
CC(C)CC(=O)NC(=S)N(Cc1ccccc1)Cc1ccccc1 | -6 | 1 | 56* | 0 | -31
COc1cc2[nH]c(=O)c(C(=O)NCCCN3CCOCC3)c(O)c2cc1OC | -5 | 10 | 68* | -3 | 12
CCCCCN(C(=O)NC(=O)Nc1ccccc1C)S(=O)(=O)c1ccccc1 | 6 | -9 | 12 | -8 | -7
Cc1ccc(OCCNS(=O)(=O)c2cccs2)cc1 | 5 | 1 | -4 | 0 | -7
CC(C)(C)C(=O)NNc1nc(-c2ccccc2)c2cc(Br)ccc2n1 | 8 | -8 | -4 | -3 | 97*
Cc1ccc2[nH]c(C(=O)O)c(NC(=O)CN3CCN(c4cccc(C)c4C)CC3)c2c1 | -13 | -6 | 13 | 5 | 24
COc1ccc(N2CSC3=C(C#N)C(c4cc(OC)ccc4OC)CC(=O)N3C2)c(OC)c1 (stereo not drawn) | -6 | 7 | 49 | 16 | -13
N#Cc1ccc(-c2ccccc2)nc1SCC(=O)c1cc2ccccc2oc1=O | 20 | -17 | 21 | -3 | 64*
COc1ccc(/C(O)=C2/C(=O)C(=O)N(c3ncccn3)C2c2ccc(F)cc2)cc1 (stereo not drawn) | 2 | 1 | 7 | / | -29

High-throughput results from PubChem BioAssay.
